# Experimental data as given in PubChem BioAssay (NCATS).
# Inconclusive results are not listed. Activity calls are given as the source filed them. Unless noted, calls follow the shape of the dose curve; as a rule, active = well fitted inhibition curve with a large enough effect; inconclusive = small, poorly fitted or top-dose-only effect; inactive = flat fitted curve, though single readings scatter.
# Key:
# [1] = qHTS drug screen for cell cycle checkpoint inhibitors in PARPi-resistant BRCA-mutant ovarian cancer cell lines. (AID 1963452; calls by dose curve); conditions: PEO1/OlaR viability, CellTiter-Glo luminescence, 96 h, stronger effect = lower value
# Procedure, shortened: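 PEO1, PEO4 and PEO1/OlaR ovarian cancer cells, 600 per well, exposed 96 h at 37C to a dilution series. Viability read by CellTiter-Glo luminescence, normalized to DMSO and empty wells; activity summarized as Z-AUC.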
# [2] = qHTS profiling for inhibitors of Plasmodium falciparum proliferation (AID 504749); also: potency is read from the fitted curve at half-maximal effect;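 as to activity, negative = inhibition: 0% = DMSO vehicle and full inhibition = artemisinin control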; as to all read-outs here: nearly all actives have a fitted effect of over 60% in size; conditions: P. falciparum in erythrocytes, SYBR Green DNA, 72 h; for activity, negative = inhibition: at 28.7 µM (top of the series)
# Procedure, shortened: (§1)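 Readout was DNA-dye fluorescence from lysed cultures, ex 485/em 535 nm. Parasitized red cells had grown 72 h with compound; data scaled between 0.29 uM artemisinin and DMSO wells and corrected using vehicle-only plates.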
# 3D7 = assay: as above; conditions: P. falciparum in erythrocytes, SYBR Green DNA, 72 h; series mostly up to 28.7 µM
# Procedure, shortened: as §1
# 7G8 = assay: as above; conditions: P. falciparum in erythrocytes, SYBR Green DNA, 72 h; series mostly up to 28.7 µM
# Procedure, shortened: as §1
# AA1029 = assay: as above; conditions: P. falciparum in erythrocytes, SYBR Green DNA, 72 h; series mostly up to 28.7 µM
# Procedure, shortened: as §1
# AS120 = assay: as above; conditions: P. falciparum in erythrocytes, SYBR Green DNA, 72 h; series mostly up to 28.7 µM
# Procedure, shortened: as §1
# ATS189 = assay: as above; conditions: P. falciparum in erythrocytes, SYBR Green DNA, 72 h; series mostly up to 28.7 µM
# Procedure, shortened: as §1
# ATS95 = assay: as above; conditions: P. falciparum in erythrocytes, SYBR Green DNA, 72 h; series mostly up to 28.7 µM
# Procedure, shortened: as §1
# C2A = assay: as above; conditions: P. falciparum in erythrocytes, SYBR Green DNA, 72 h; series mostly up to 28.7 µM
# Procedure, shortened: as §1
# CP185 = assay: as above; conditions: P. falciparum in erythrocytes, SYBR Green DNA, 72 h; series mostly up to 28.7 µM
# Procedure, shortened: as §1
# CP191 = assay: as above; conditions: P. falciparum in erythrocytes, SYBR Green DNA, 72 h; series mostly up to 28.7 µM
# Procedure, shortened: as §1
# [3] = measured here: PEO1 parental Z-AUC
Compound,Z-AUC [1],"Z-AUC [1, 3]",Z-AUC ([1]; measured here: PEO4 Z-AUC),Potency ([2]; parasite line A),Potency ([2]; parasite line B),Potency (3D7),Potency (7G8),Potency (AA1029),Potency (AS120),Potency (ATS189),Potency (ATS95),Potency (C2A),Potency (CP185),Potency (CP191),"activity, negative = inhibition ([2]; parasite line A)","activity, negative = inhibition ([2]; parasite line B)"
CCCCN(CCCC)CC(O)c1cc(Cl)cc2c1-c1ccc(Cl)cc1/C2=C/c1ccc(Cl)cc1 (stereo not drawn),-0.171 (inactive),-0.362,-0.228,0.0251 µM (active),0.0071 µM (active),0.0158 µM (active),2.8 nM (active),0.0141 µM (active),0.01 µM (active),0.0126 µM (active),0.0126 µM (active),0.0447 µM (active),0.0316 µM (active),0.0282 µM (active),–,–
CC[C@H]1CN2CCc3cc(OC)c(OC)cc3[C@@H]2C[C@@H]1C[C@H]1NCCc2cc(OC)c(OC)cc21,-0.485 (inactive),-0.835,-0.876,–,–,–,–,–,–,–,–,–,–,–,–,–
CC(=O)OCC(=O)[C@@]1(O)CC[C@H]2[C@@H]3CCC4=CC(=O)CC[C@]4(C)[C@H]3C(=O)C[C@@]21C,-1.11 (inactive),-0.142,-0.613,–,–,–,–,–,–,–,–,–,–,–,–,–
CCN(CC)CCNC(=O)c1c(C)[nH]c(/C=C2\C(=O)Nc3ccc(F)cc32)c1C,-0.535 (inactive),-0.162,-0.0779,6.31 µM (active),8.91 µM (active),8.91 µM (active),3980 nM (active),8.91 µM (active),7.08 µM (active),8.91 µM (active),7.08 µM (active),11.2 µM (active),7.08 µM (active),7.94 µM (active),–,–
Nc1ncnc2c1ncn2[C@@H]1O[C@H](CO)[C@@H](O)[C@H]1O,0.682 (inactive),0.71,1.16,–,–,inactive,inactive,inactive,inactive,inactive,inactive,inactive,inactive,inactive,7.65% (inactive),2.17% (inactive)
